USP17 inh = inhibitors of human USP17 deubiquitinase; inhibition, % at 50 µM; purified USP17, Ub-rhodamine cleavage fluorescence, 3 h; 47,000 compounds, 6.5% hits; A8MUK1
USP10 block = inhibitors of human USP10 deubiquitinase; 47,000 compounds, 1.1% hits; Q14694; inhibition, % at 20 µM; purified USP10, Ub-rhodamine fluorescence, 60 min; AID 1645856
USP8 block = blocks human USP8 ubiquitin-rhodamine cleavage; P40818; purified USP8, Ub-rhodamine cleavage fluorescence, 30 min; inhibition, % at 20 µM; 47,000 compounds, 4.2% hits
UCHL1 inh = human UCHL1 deubiquitinase inhibition; inhibition, % at 20 µM; P09936; 47,000 compounds, 0.2% hits; purified UCHL1, Ub-rhodamine cleavage fluorescence; AID 1645859
USP7 block = blocks human USP7 ubiquitin-rhodamine cleavage | Q93009 | purified USP7, Ub-rhodamine cleavage fluorescence | inhibition, % at 20 µM | 47,000 compounds, 0.3% hits | AID 1645854
OTUD3 block = blocks human OTUD3 ubiquitin-rhodamine cleavage. Q5T2D3. purified OTUD3, Ub-rhodamine fluorescence, 2 h. inhibition, % at 25 µM. 47,000 compounds, 0.7% hits. AID 1645858
* = called active by the depositor; · = not tested or not shown. Hits are enriched below; roughly 9.2% of the tested compounds scored in any of these assays. Cut-off read from the data, not from the text of the source: active = inhibition above about 30%; inactive = the rest.

SMILES | USP17 inh | USP10 block | USP8 block | UCHL1 inh | USP7 block | OTUD3 block
COCCCn1c(SCC(=O)Nc2ccccc2C(=O)OC)nc2ccccc2c1=O | 42* | 2 | 9 | 8 | 8 | 15
O=C(CCCC(=O)c1ccccc1)Nc1ccc(F)cc1 | 56* | 3 | -4 | 0 | -29 | -4
O=C(NC1CCCCC1)C1(Cc2ccccc2-c2cccnc2)CCOCC1 | -6 | -2 | -6 | -3 | -15 | 0
O=C1CCSc2ccc(S(=O)(=O)CCC(=O)N3CCc4ccccc4C3)cc2N1 | 39* | -1 | -1 | 0 | -1 | 10
O=C1OC2CC1N(C(=O)COc1ccccc1F)C2 (configuration not stated) | · | -1 | -35 | -2 | 1 | 0
Cc1ccc(Cn2c(=O)c3ncccc3n(CC(=O)NCc3ccc(F)cc3)c2=O)cc1 | 77* | 34* | 81* | 3 | 3 | 45*
Clc1ccc2ncc(-c3nnnn3-c3ccc4ccccc4c3)c(-c3ccccc3)c2c1 | 0 | 4 | 9 | 5 | -20 | 1
Cc1cc(C)n(CC(=O)NCc2cc(F)cc(F)c2)c1-c1nc(C2CC2)no1 | 0 | -6 | 10 | -1 | -71 | 4
Cc1cccc(CC(=O)N2CCCC(c3[nH]nc4nccnc34)C2)c1 (configuration not stated) | 9 | 0 | 4 | -8 | -2 | -9
CCCCN(C)C(=O)c1cc2c(=O)n3cccc(C)c3nc2n1Cc1ccccc1 | 63* | 7 | 4 | 6 | 4 | 21
CC(=O)Nc1ccc(O)c(-c2nc3cc(C)ccc3o2)c1 | 51* | -6 | -5 | -2 | 0 | 10
Cc1ccc(CNC(=O)Cn2c(=O)n(CCCC(=O)NCc3ccc(F)cc3)c(=O)c3ccccc32)cc1 | 33* | 44* | 43* | 4 | 21 | 24
COc1ccc(N2CCN(C(=O)c3cncc(NS(=O)(=O)c4ccc(NC(C)=O)cc4)c3)CC2)cc1 | 5 | 0 | 0 | 0 | 5 | 6
COc1cc(OC)c2c(C)c(CC(=O)Nc3cccc(C(C)O)c3)c(=O)oc2c1 (configuration not stated) | 30* | -1 | 3 | 4 | · | 5
O=c1c2ccccc2oc2nc(-c3cccs3)n(-c3ccccc3)c(=O)c12 | 57* | 22 | 98* | 49* | 80* | -3
COc1ccc(C(=O)Nc2cccn3nc(C)nc23)cc1 | · | 4 | 4 | 0 | 2 | -3
COc1ccc(OC)c(NC(=O)Cn2cnc3c(c(C)c(C)n3-c3ccccc3)c2=O)c1 | -1 | 0 | 32* | 8 | 3 | -2
O=C(COC(=O)C(Cc1c[nH]c2ccccc12)NC(=O)c1ccccc1Cl)Nc1ccc([N+](=O)[O-])cc1C(F)(F)F (configuration not stated) | -1 | 32* | 57* | 1 | 12 | -1
COc1ccccc1CNC(=O)CCC(=O)N1Cc2cccn2-c2ccccc21 | -58 | -3 | -9 | -6 | -23 | -44
COC(=O)c1cc2c(ccn2-c2ccc(F)cc2)n1C | -35 | 3 | 36* | 6 | -13 | -4
Cc1ccc(S(=O)(=O)c2nnn3c2nc(NCc2ccco2)c2sccc23)cc1 | -25 | 1 | 32* | -2 | 0 | -20
O=C(NC1CCN(c2nnc3ccccn23)CC1)c1ccc2c(c1)OCO2 | -9 | -1 | -29 | 0 | 0 | 1
CCn1c(=O)n(CC(=O)c2ccc(F)cc2F)c2c(C(N)=O)nc(-c3ccco3)nc21 | 26 | 7 | 48* | 13 | 25 | 10
O=[N+]([O-])c1cccc(-c2csc(-c3ccc4c(c3)OCO4)n2)c1 | 21 | -1 | 31* | 3 | 5 | 17
O=C(Cn1nc(-c2ccccc2)cc(NC(=O)c2ccccc2)c1=O)Nc1ccc(F)cc1 | 39* | 38* | 4 | 2 | · | 24
COc1c(C)cccc1C(=O)Nc1ccc(-c2nc3ccccc3[nH]2)cc1 | 3 | -2 | 0 | -7 | 0 | -16
CC1=C(C(=O)Nc2ccccc2)C(c2cccc3ccccc23)NC(=O)N1 (configuration not stated) | 0 | -6 | 13 | -4 | -8 | 3
COc1ccc(CN2C(=O)N[C@@H](CCC(=O)Nc3cccc(Cl)c3)C2=O)cc1 | 14 | 12 | 25 | 1 | 7 | 10
